Pf growth 48h = P. falciparum growth inhibition at 48 hours (one generation); 310,000 compounds, 5.9% hits; P. falciparum luciferase growth in erythrocytes, 48 h; Potency, µM (top dose mostly 28.7 µM), inactives show at the top dose activity change, negative = inhibition, hits mostly inhibitors; note: % is set by controls: 0 for no effect and ±100 for the full control effect
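Firefly luciferase activity from engineered P. falciparum reports growth; inhibitors lower the luminescent signal. Cultures contained 2% hematocrit erythrocytes at 0.1% final parasitemia.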
Sm TGR inh = inhibitors of Schistosoma mansoni thioredoxin glutathione reductase | purified TGR, DTNB reduction, TNB absorbance 405 nm | Q962Y6 | AID 485364 | 360,000 compounds, 3% hits | Potency, µM (series often up to 114 µM), for inactives: top-dose activity change, negative = inhibition, usual class: inhibitors; note: % is set by controls: 0 for no effect and ±100 for the full control effect; nearly all actives have a fitted effect of over 60% in size
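Kinetic colorimetric format: TGR-catalysed, NADPH-driven DTNB reduction monitored via TNB absorbance. Enzyme dispensed at 20 nM; compound exposure 15 min at room temperature before reaction start.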
Pf growth 96h = inhibits malaria parasite growth, 96 h; Potency, µM (doses to about 28.7 µM), for the others: at the top dose activity change, negative = inhibition, usual class: inhibitors; P. falciparum luciferase reporter growth, 96 h; 320,000 compounds, 6.9% hits; AID 504834; note: % is set by controls: 0 for no effect and ±100 for the full control effect
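P. falciparum expressing integrated firefly luciferase, in erythrocytes at 2% hematocrit, 0.05% parasitemia, incubated with compounds 96 h at 37 C, 5% CO2. Growth inhibition read as loss of luminescence; two-generation exposure targets delayed-death apicoplast inhibitors.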
SARS PLpro yeast = SARS-CoV PLP inhibition in yeast. S. cerevisiae expressing SARS-CoV PLpro, growth rescue. Potency, µM (top dose mostly 32.9 µM), for the others: at the top dose activity, positive = growth rescue, most hits filed as activators. 330,000 compounds, 0.19% hits. AID 485353; calls by dose curve; note: 0% is about no effect; nearly all actives have a fitted effect of over 55% in size
Starred values were filed as active, the others as inactive; ? = inconclusive; . = not tested or not shown. An excerpt weighted towards active compounds, which were near 12% of everything screened. Unless noted, calls come from the whole dose curve; as a rule, active = well fitted curve in the direction sought with a large enough effect; inconclusive = small, poorly fitted or top-dose-only effect, or another doubt; inactive = no such curve, though single readings can be large; an effect the other way counts as inactive or inconclusive. Potency is the fitted concentration of half-maximal effect.

SMILES	Pf growth 48h	Sm TGR inh	Pf growth 96h	SARS PLpro yeast
CCOc1ccc(CN2CCN(S(=O)(=O)c3ccc(Cl)cc3)CC2)cc1	.	0.7%	.	.
O=C(NCCc1ccc(F)cc1)c1cc2ccccc2oc1=O	10.5%	-19.5%	-9.1%	-2.1%
C/C(=N\Nc1ccc(F)cc1)c1ccc(N2CCOCC2)c(F)c1	?	0.0%	?	1.9%
CCOC(=O)C1CCCN(C2=NC(=O)/C(=C/c3ccc(O)c(OCC)c3)S2)C1 (stereo unspecified)	?	-17.7%	13.4%	-1.7%
Nc1ccc(Cl)c[n+]1Cc1cccc2cccnc12	10.4µM*	-7.7%	?	1.7%
Cc1ccc2nc(N3CCN(c4ccccc4)CC3)c(C=O)c(=O)n2c1	-4.5%	44.7µM*	?	0.7%
Cn1c(-c2ccccc2)cnc1NCc1cccc([N+](=O)[O-])c1	2.6%	12.2%	27.7%	2.8%
COc1ccccc1C(=O)NC1(C(F)(F)F)C(=O)Nc2c1c(=O)[nH]c(=O)n2-c1ccc(F)cc1 (stereo unspecified)	.	-5.0%	.	.
NC(=S)Nc1ccc(F)c(F)c1F	2.62µM*	-5.3%	35.4%	4.8%
CCOC(=O)CCSc1n[nH]c(=S)s1	-16.3%	17.8µM*	-9.9%	0.6%
Cc1ccc(CNS(=O)(=O)c2cn(C)c(=O)n(C)c2=O)cc1	17.2%	-8.9%	0.8%	2.0%
OCCN1CCOCCOc2ccccc2OCCOCC1	19.5%	0.0%	164.5%	-3.8%
COc1ccc(-c2cn(Cc3ccc(C(=O)c4ccccc4)cc3)nn2)cc1	85.8%	32.7%	84.8%	4.1%
COc1ccc(CCN(C)C(=O)/C=C/c2c(Cl)nc3ccccn23)cc1OC	11.7µM*	7.3%	?	1.0%
CCCCCCCC[n+]1cccc2c3ccccc3ccc21	1.17µM*	-2.2%	31.7%	-31.3%
N#C/C(=C\c1c(F)cccc1Cl)C(=O)NC1CC1	-15.6%	-8.4%	13.1µM*	0.8%
O=C(Cc1ccc(Br)cc1)N1CCOCC1	0.0%	15.3%	?	-1.5%
COc1ccc(S(=O)(=O)N2CCCCC2)cc1NC(=O)CSc1ncccn1	?	-5.5%	11.7µM*	4.8%
O=C(NCCCN1CCOCC1)C(=O)NCCc1ccccc1	8.6%	-2.3%	3.6%	-3.1%
COc1cccc(O)c1CN1CCC(C(=O)Nc2ccc(Oc3cccnc3)cc2)CC1	?	0.0%	11.4%	2.9%
COc1ccc(OC)c(Cc2nnc(CCC(=O)N3CCN(C4CCCC4)CC3)o2)c1	4.5%	-23.6%	-11.0%	4.4%
CC1(C(=O)OCC(=O)Nc2ccc3ccccc3c2)CC1(Cl)Cl (stereo unspecified)	20.4%	6.7%	42.2%	-14.6%
CSc1nnc2n(C)c3c(c(=O)n12)C1(CCCC1)Cc1ccccc1-3	?	11.6%	10.4µM*	?
Cc1ccc(S(=O)(=O)NCC(c2ccco2)N2CCN(c3ccccc3F)CC2)cc1 (stereo unspecified)	.	4.7%	.	.
COc1ccc(Nc2nc3ccccc3nc2NS(=O)(=O)c2ccc(C)cc2)c(OC)c1	.	0.1%	.	.
SMILES	Pf growth 48h	Sm TGR inh	Pf growth 96h	SARS PLpro yeast
Cc1nnc(SCC(=O)N2N=C(c3ccc(Cl)cc3)CC2c2ccco2)[nH]c1=O (stereo unspecified)	27.3%	12.6µM*	39.4%	2.8%
CCN(C(=O)Cn1c(=O)n(CC2CCC(C(=O)NC)CC2)c(=O)c2sccc21)c1ccccc1 (stereo unspecified)	.	8.6%	.	.
CC1(C)Oc2ccc3ccc(=O)oc3c2/C(=C/Nc2cccc(O)c2)C1=O	13.1µM*	0.5%	80.5%	-6.9%
O=C(c1cc(-c2ccccc2)n[nH]1)N1CCN(S(=O)(=O)c2ccccc2)CC1	3.7µM*	12.5%	?	5.3%
CN(CC1CCOCC1)C(=O)CC1C(=O)NCCN1Cc1ccccc1F (stereo unspecified)	-11.1%	?	-7.2%	-4.6%
CN1CCN(c2ccc(S(=O)(=O)N3CCCCC3)cc2NC(=O)CSCc2ccccc2)CC1	?	-6.6%	?	-0.8%
O=c1[nH]c2ccc(S(=O)(=O)N3CCCCC3)cc2o1	8.1%	-2.6%	10.4µM*	-5.1%
Cc1c(C(c2ccc(O)cc2)c2c(O)c3ccccc3oc2=O)c(=O)n(-c2ccccc2)n1C (stereo unspecified)	9.4%	14.1µM*	33.0%	25.4%
COc1ccccc1CN(Cc1ccco1)c1cnc(S(C)(=O)=O)nc1C(=O)Nc1cc(C)ccc1C	.	1.0%	.	.
Cc1cc(CN2CCC(n3nccc3NC(=O)c3ccccc3Cl)CC2)cc(C)c1O	10.4µM*	44.7µM*	8.6%	1.5%
C#CCOCCOCCOCCNc1nc(N2CCN(C(=O)Cn3cc(CCCCN)nn3)CC2)nc(N2CCN(C(=O)[C@H]([C@@H](C)CC)n3cc(CCCCN)nn3)CC2)n1	-6.3%	-35.5%	76.7%	-0.1%
COc1ccc(/C=C/C(=O)Nc2ccc(C)c(S(=O)(=O)N3CCOCC3)c2)cc1	.	.	.	4.4%
C#CCOCCOCCOCCNc1nc(N2CCN(C(=O)[C@H](CCCCN)n3cc([C@@H](N)C(C)CC)nn3)CC2)nc(N2CCN(C(=O)[C@H](Cc3cc4ccccc4[nH]3)n3cc([C@@H](N)CC(C)C)nn3)CC2)n1 (stereo partly specified)	1.5%	?	35.1%	1.2%
O=C1/C(=C/c2ccccc2)CCC1C1CCCC1 (stereo unspecified)	41.7%	5.8%	35.6%	3.6%
COc1ccc(CN2C(=O)c3cccnc3C2=O)cc1S(=O)(=O)NC1CCCCC1	22.1%	-10.4%	13.1µM*	-1.5%
c1ccc2c(c1)[nH]c1cnccc12	-22.2%	-1.3%	-2.8%	-4.9%
CCOC(=O)c1ccc(NC(=O)c2c(NC(=O)CCC(=O)O)sc3c2CCCCC3)cc1	?	0.0%	117.9%	0.4%
CCn1c(N2CCN(S(=O)(=O)c3ccc(OC)cc3)CC2)nc2ccccc21	?	4.3%	11.7µM*	-2.3%
CCOc1cc(/C=C2\C(=O)N(CCc3ccc(OC)c(OC)c3)C(C)=C2C(=O)OC)ccc1O	11.7µM*	20µM*	?	3.0%
CCOC(=O)N1CCN(C(=O)CCc2ccccc2)CC1	-3.7%	8.6%	-12.8%	2.3%
CC1CCN(c2cc3c(cc2F)c(=O)c(S(=O)(=O)c2cccc(Cl)c2)cn3Cc2ccccc2)CC1	.	-0.3%	.	.
CCOC(=O)C1=C(c2ccccc2)NC(SCC(=O)NC2CCCCC2)=C(C#N)C1c1ccco1 (stereo unspecified)	11.7µM*	-4.6%	16.0%	0.0%
Cc1ccc(NC(=S)NC(=O)c2c(-c3ccccc3Cl)noc2C)cc1	10.4µM*	-1.1%	?	-12.4%
CC1(C)Cc2c(c(N3CCOCC3)nc3snc(Br)c23)CO1	0.522µM*	0.0%	0.657µM*	-0.4%
COCCn1c(C)cc(/C=C(\C#N)C(=O)OCC(=O)N(C)c2c(N)n(Cc3ccccc3)c(=O)[nH]c2=O)c1C	?	-14.8%	13.1µM*	-2.2%
Cc1ccc(Cl)cc1NC(=O)c1cc2c(=O)n3cccc(C)c3nc2n1C	.	5.0%	.	.
CCOC(=O)N/N=C\c1ccccc1OC/C=C/c1ccccc1	2.94µM*	3.4%	82.6%	0.8%
COC(=O)c1c(NC(=O)c2ccc([N+](=O)[O-])o2)sc2c1CCN(C(C)C)C2	14.7µM*	-19.2%	?	-11.7%
